Values joined by “and” are separate entries in the source; they are usually repeats but may differ in a detail not shown here. Equal entries are not always repeated. Results filed as inconclusive are left out. Active and inactive are the calls of the source. Unless noted, calls follow the shape of the full dose curve.

Chain of Cytochrome P450 1A2 (Homo sapiens) (P05177 whole entry, looked up): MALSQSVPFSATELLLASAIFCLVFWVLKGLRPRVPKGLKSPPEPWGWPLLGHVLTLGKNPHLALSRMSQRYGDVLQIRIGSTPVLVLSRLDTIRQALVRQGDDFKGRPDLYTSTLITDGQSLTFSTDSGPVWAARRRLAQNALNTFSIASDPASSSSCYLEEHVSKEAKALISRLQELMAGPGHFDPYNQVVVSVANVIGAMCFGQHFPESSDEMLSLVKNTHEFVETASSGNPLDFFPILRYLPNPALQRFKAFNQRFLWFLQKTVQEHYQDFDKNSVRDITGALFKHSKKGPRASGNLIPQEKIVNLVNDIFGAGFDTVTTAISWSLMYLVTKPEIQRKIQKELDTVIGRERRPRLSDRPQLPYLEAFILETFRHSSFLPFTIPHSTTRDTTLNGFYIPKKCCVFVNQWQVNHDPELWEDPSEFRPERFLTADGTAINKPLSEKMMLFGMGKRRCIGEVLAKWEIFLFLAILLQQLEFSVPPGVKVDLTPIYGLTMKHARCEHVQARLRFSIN

Tested on in the first assay: not listed separately
The experiment in a line: AP1 Signaling Pathway (AID 357; active = well fitted curve in either direction with a large enough effect, not every such curve was filed as active; also: % is scaled to controls: 0 for no effect and ±100 for the full control effect). The following applies: ME-180 AP-1-bla reporter, EGF-induced, beta-lactamase ratio, 5 h; at 17.2 µM (top of the series). In short, it runs like this: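 Titration-series screen for positive or negative modulators of EC50 EGF-induced signaling in ME-180 cells carrying an AP-1-driven beta-lactamase reporter. After 5 hours at 37 degrees Celsius, CCF4 460nm/530nm emission ratio gave %Activity; AC50 values derived.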
Consider `O=c1[nH]c2ccccc2n1CCCN1CCN(C(c2ccccc2)c2ccccc2)CC1`, for which the activity change, negative = inhibition was -6.95% (inactive).
As for `Cc1nc2sccn2c(=O)c1CCN1CCC(=C(c2ccccc2)c2ccc(F)cc2)CC1`, the activity change, negative = inhibition was -10.2% (inactive).
Still for that read-out and setting: then `N#C/C(=C\c1ccc(O)c(O)c1)C(=O)NCCCc1ccccc1`, with -12.8% (inactive).
On the same count and under the same terms, then `CCOc1ccc2nc(S(N)(=O)=O)sc2c1`, with 7.72% (inactive); and `CNCC[C@H](Oc1ccc(C(F)(F)F)cc1)c1ccccc1`, with 21.4% (inactive); and `Nc1ccc(O)c(C(=O)O)c1`, with 12.5% (inactive).
Still for that read-out and setting: then `Cc1ccc(C(=O)c2ccc(CC(=O)O)n2C)cc1`, with 6.83% (inactive).
Turning to `CN1[C@@H](CC(=O)c2ccccc2)CCC[C@H]1C[C@H](O)c1ccccc1`, the activity change, negative = inhibition is 1.25% (inactive).
Still for that read-out and setting: as for `CCCSc1ccc2nc(NC(=O)OC)[nH]c2c1`, the figure is 11.3% (inactive) and 5.12% (inactive).
`CC(C)Cc1ccc([C@H](C)C(=O)O)cc1`: the activity change, negative = inhibition was -1.53% (inactive).

Staying with this assay, now noted: ME-180 (cervical carcinoma) AP-1-bla reporter, EGF-induced, beta-lactamase ratio, 5 h; at 38 µM (top of the series).
Take `Oc1ccccc1O`: the activity change, negative = inhibition was -9.38% (inactive).
Same read-out and setting: then `C[N+](C)(CCCCCC[N+](C)(C)CCCN1C(=O)c2cccc3cccc(c23)C1=O)CCCN1C(=O)c2cccc3cccc(c23)C1=O`, with 14% (inactive).
Same read-out and setting: then `O=c1[nH]c2ccccc2n1CCCN1CCN(C(c2ccccc2)c2ccccc2)CC1`, with -17.6% (inactive).
Take `O=C(c1cc(O)c(O)c([N+](=O)[O-])c1)c1ccccc1F`: the activity change, negative = inhibition is -17.8% (inactive).
Still for that read-out and setting: then `Cc1nc2sccn2c(=O)c1CCN1CCC(=C(c2ccccc2)c2ccc(F)cc2)CC1`, with 8.49% (inactive); and `NC(=O)C(=O)O`, with 0.648% (inactive); and `CN(C)c1nc(N)c(C(=O)N=C(N)N)nc1Cl`, with 10.7% (inactive).
On the same count and under the same terms, then `NCCSSCCN`, with -9.31% (inactive).
The same measure, in the same setting: as for `Cn1c(=O)c2[nH]c(-c3ccccc3)nc2n(C)c1=O`, the figure is 14.7% (inactive); as for `NCCNC(=O)c1ncsc1-c1cccc(F)c1`, 0.181% (inactive); as for `NC[C@@H]1O[C@H](C23CC4CC(CC(C4)C2)C3)Cc2c1ccc(O)c2O`, -6.97% (inactive).
For `CCCN(CC1CC1)c1nc(C)nc(Nc2c(Cl)cc(Cl)cc2Cl)c1Cl`, the activity change, negative = inhibition is 18.7% (inactive).
Same read-out and setting: then `COc1ccccc1CNCCCCCCNCCCCCCCCNCCCCCCNCc1ccccc1OC`, with -8.92% (inactive); and `CN=c1nc(-c2ccccc2)n(-c2ccccc2)s1`, with 20.8% (inactive); and `Cc1cc(NC(=O)Nc2ccc3c(ccn3C)c2)sn1`, with -21.3% (inactive).
`NCCCCC(=O)O`: the activity change, negative = inhibition was -6.31% (inactive).
Still for that read-out and setting: as for `CNCC[C@H](Oc1ccc(C(F)(F)F)cc1)c1ccccc1`, the figure is 29.8% (inactive) and 23.7% (inactive); as for `O=C(O)CC[C@@H](C(=O)O)N1C(=O)c2ccccc2C1=O`, 3.98% (inactive).
On the same count and under the same terms, as for `N=C(N)SCCc1ccc(CCSC(=N)N)cc1`, the figure is 14.8% (inactive); as for `c1cnc2c(c1)ccc1cccnc12`, 0.206% (inactive).
`O=S(=O)(c1cccc2c(I)cccc12)N1CCCNCC1`: the activity change, negative = inhibition is 5.61% (inactive).
The same measure, in the same setting: as for `Fc1ccc(C(OCCCc2cnc[nH]2)c2ccc(F)cc2)cc1`, the figure is 26.5% (inactive); as for `NC(N)=NC(=O)c1nc(Cl)c(N2CCCCCC2)nc1N`, 21.5% (inactive).
Same read-out and setting: then `COc1ccccc1N1CCN(CCCCNS(=O)(=O)c2cccc3c(N(C)C)cccc23)CC1`, with 1.98% (inactive).
The same measure, in the same setting: as for `CC(C)Cc1ccc([C@H](C)C(=O)O)cc1`, the figure is -1.91% (inactive) and 13.2% (inactive).
For the compound `O=Nc1ccc2oc(=O)ccc2c1`, the activity change, negative = inhibition was 22.8% (inactive).
The same measure, in the same setting: as for `CC(C)(C=O)Cc1cc(C(C)(C)C)c(O)c(C(C)(C)C)c1`, the figure is 5.89% (inactive).

A further assay addresses Cytochrome P450 1A2 (Homo sapiens) (UniProt P05177). The experiment in a line: p450-cyp1a2 (AID 410). Also: potency is read from the fitted curve at half-maximal effect.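 As to activity change, negative = inhibition: -100% = full effect of reference inhibitor.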 The conditions noted are these: recombinant CYP1A2, luciferin-ME demethylation, luminescence; series mostly up to 57 µM. A digest of the protocol: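 Read-out is luminescence from luciferin produced by CYP1A2 demethylation of Luciferin-ME (100uM, at Km). Detection reagent stopped the 60 min NADPH-dependent reaction; signals were normalized to 57 uM furafylline.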
For the compound `Oc1ccccc1O`, the Potency result is “inactive”.
Still for that read-out and setting: then `C[N+](C)(CCCCCC[N+](C)(C)CCCN1C(=O)c2cccc3cccc(c23)C1=O)CCCN1C(=O)c2cccc3cccc(c23)C1=O`, with “inactive”.
Same read-out and setting: then `O=c1[nH]c2ccccc2n1CCCN1CCN(C(c2ccccc2)c2ccccc2)CC1`, with 25.1 µM (active).
Same read-out and setting: as for `O=C(c1cc(O)c(O)c([N+](=O)[O-])c1)c1ccccc1F`, the entry is “inactive”; as for `NC(=O)C(=O)O`, “inactive”.
Regarding `CN(C)c1nc(N)c(C(=O)N=C(N)N)nc1Cl`, the Potency was 1 µM (active).
On the same count and under the same terms, as for `NCCSSCCN`, the entry is “inactive”; as for `Cn1c(=O)c2[nH]c(-c3ccccc3)nc2n(C)c1=O`, 2 µM (active).
For `Clc1ccccc1-c1nc(-c2ccncc2)no1`, the Potency was 0.0794 µM (active).
Same read-out and setting: then `N#C/C(=C\c1ccc(O)c(O)c1)C(=O)NCCCc1ccccc1`, with 12.6 µM (active).
As to `NCCNC(=O)c1ncsc1-c1cccc(F)c1`, the Potency was 10 µM (active).
In the case of `NC[C@@H]1O[C@H](C23CC4CC(CC(C4)C2)C3)Cc2c1ccc(O)c2O`, the Potency result is “inactive”.
The same measure, in the same setting: as for `CCCN(CC1CC1)c1nc(C)nc(Nc2c(Cl)cc(Cl)cc2Cl)c1Cl`, the entry is “inactive”.
Still for that read-out and setting: as for `COc1ccccc1CNCCCCCCNCCCCCCCCNCCCCCCNCc1ccccc1OC`, the entry is “inactive”; as for `CN=c1nc(-c2ccccc2)n(-c2ccccc2)s1`, 5.01 µM (active); as for `Cc1cc(NC(=O)Nc2ccc3c(ccn3C)c2)sn1`, 10 µM (active) and 5.01 µM (active).
As to `NCCCCC(=O)O`, the Potency entry was “inactive”.
The same measure, in the same setting: then `CNCC[C@H](Oc1ccc(C(F)(F)F)cc1)c1ccccc1`, with 20 µM (active) and 5.01 µM (active) and 31.6 µM (active); and `O=C(O)CC[C@@H](C(=O)O)N1C(=O)c2ccccc2C1=O`, with “inactive”.
Same read-out and setting: then `N=C(N)SCCc1ccc(CCSC(=N)N)cc1`, with “inactive”; and `Nc1ccc(O)c(C(=O)O)c1`, with “inactive”.
Still for that read-out and setting: then `Cc1ccc(C(=O)c2ccc(CC(=O)O)n2C)cc1`, with “inactive”; and `c1cnc2c(c1)ccc1cccnc12`, with 3.98 µM (active) and 2 µM (active).
Turning to `O=S(=O)(c1cccc2c(I)cccc12)N1CCCNCC1`, the Potency was 10 µM (active).
Still for that read-out and setting: as for `Fc1ccc(C(OCCCc2cnc[nH]2)c2ccc(F)cc2)cc1`, the figure is 0.1 µM (active).
Same read-out and setting: as for `CN1[C@@H]2CC[C@H]1CC(OC(c1ccccc1)c1ccccc1)C2` (stereo partly drawn), the entry is “inactive”.
On the same count and under the same terms, then `NC(N)=NC(=O)c1nc(Cl)c(N2CCCCCC2)nc1N`, with 1 µM (active); and `CCCSc1ccc2nc(NC(=O)OC)[nH]c2c1`, with 0.398 µM (active).
Take `COc1ccccc1N1CCN(CCCCNS(=O)(=O)c2cccc3c(N(C)C)cccc23)CC1`: the Potency result was “inactive”.
On the same count and under the same terms, then `CC(C)Cc1ccc([C@H](C)C(=O)O)cc1`, with “inactive”.
Same read-out and setting: as for `CC(C)(C=O)Cc1cc(C(C)(C)C)c(O)c(C(C)(C)C)c1`, the figure is 25.1 µM (active).

The record behind these values is PubChem BioAssay (NCATS).
